Records with an inconclusive call do not appear. A call without a number means that no potency is given here. Values without a mark were called inactive. Active and inactive are the calls of the source. Calls follow the shape of the dose curve; as a rule, active = well fitted cell-killing curve with a large enough effect; inconclusive = small, poorly fitted or top-dose-only effect, or effect the other way; inactive = no such curve, though single readings can be large or run the other way.
The compounds below were run on C33A (assay: Confirmatory qHTS for gynecologic anti-cancer compounds from libraries of approved drugs and bioactive compounds). Details: gynecologic cancer cell panel viability, ATPlite luminescence, 48 h; series mostly up to 57.6 µM.
Outline: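 ATP-based luminescent viability (ATPlite) after 48 h drug treatment at 37 °C, 5% CO2, across 57.5 uM–0.977 nM in 1:3 steps. Cells seeded at 1,000 per well 16 h beforehand; IC50 values computed, HEK 293T as selectivity control.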
Also: nearly all actives have a fitted effect of over 55% in size.
Potency is read from the fitted curve at half-maximal effect.

Row | SMILES | Potency | activity change, negative = viability loss
1 | Cc1ccc(C(=O)N(CCCN)C(c2nc3cc(Cl)ccc3c(=O)n2Cc2ccccc2)C(C)C)cc1 (centres undefined) | 0.485 µM (active) | 
2 | C[C@@H](Oc1cc(-c2cnn(C3CCNCC3)c2)cnc1N)c1c(Cl)ccc(F)c1Cl | 24.3 µM (active) | 
3 | Cc1cncc2cccc(S(=O)(=O)N3CCCN(C(=O)CN)C[C@@H]3C)c12 | inactive | 
4 | Nc1ccccc1NC(=O)c1ccc(CNC(=O)OCc2cccnc2)cc1 | 5.44 µM (active) | 
5 | Nc1cccc(-c2cc3c(Oc4cccc(O)c4)ncnc3[nH]2)c1 | inactive | 
6 | COc1cc(Nc2ncc3c(n2)-c2ccc(Cl)cc2C(c2c(F)cccc2OC)=NC3)ccc1C(=O)O | inactive | 
7 | COc1cc(C(=O)N2CCC(N3CCN(C)CC3)CC2)ccc1Nc1ncc2c(n1)N(C)c1ccccc1C(=O)N2C | inactive | 
8 | Cc1cnc(CNC(=O)c2c(=O)c3ccc(N4CCCN(C)CC4)nc3n3c2sc2ccccc23)cn1 |  | -18.8% [at 10.7 µM]
9 | CN[C@@H](C)C(=O)N[C@H]1CN(C(=O)CC(C)C)CC[C@H]2CC[C@@H](C(=O)NC(c3ccccc3)c3ccccc3)N2C1=O | inactive | 
10 | COc1ccc2c(c1)c(CC(=O)O)c(C)n2C(=O)c1ccc(Cl)cc1 | inactive | 
11 | COc1cc2c(NC3CCN(C(C)C)CC3)nc(C3CCCCC3)nc2cc1OCCCN1CCCC1 | 15.3 µM (active) | 
12 | CN(C)C(CCOc1cccc2ccccc12)c1ccccc1 (centres undefined) | inactive | 
13 | CC1=C(/C=C/C(C)=C/C=C/C(C)=C/C(=O)Nc2ccc(O)cc2)C(C)(C)CCC1 | 3.85 µM (active) | 
14 | Cc1ccn(-c2ccc(-c3ncco3)cc2)c(=O)c1-c1ccc2nc(N)ncc2c1 | inactive | 

Reference: PubChem BioAssay AID1345085 (National Center for Advancing Translational Sciences (NCATS), 2018)
